Source: PubChem BioAssay (National Center for Advancing Translational Sciences (NCATS))
D2 ag-1: human D2 receptor agonism in beta-arrestin assay; activation, % (concentration not given with the values); DiscoveRx PathHunter D2 beta-arrestin, luminescence, 90 min; 100% = 57 uM dopamine signal; AID 624465; P14416; 0.084% of 360,000 active; in the data active = activation above about 40%
Target sequence (P14416 whole entry, looked up): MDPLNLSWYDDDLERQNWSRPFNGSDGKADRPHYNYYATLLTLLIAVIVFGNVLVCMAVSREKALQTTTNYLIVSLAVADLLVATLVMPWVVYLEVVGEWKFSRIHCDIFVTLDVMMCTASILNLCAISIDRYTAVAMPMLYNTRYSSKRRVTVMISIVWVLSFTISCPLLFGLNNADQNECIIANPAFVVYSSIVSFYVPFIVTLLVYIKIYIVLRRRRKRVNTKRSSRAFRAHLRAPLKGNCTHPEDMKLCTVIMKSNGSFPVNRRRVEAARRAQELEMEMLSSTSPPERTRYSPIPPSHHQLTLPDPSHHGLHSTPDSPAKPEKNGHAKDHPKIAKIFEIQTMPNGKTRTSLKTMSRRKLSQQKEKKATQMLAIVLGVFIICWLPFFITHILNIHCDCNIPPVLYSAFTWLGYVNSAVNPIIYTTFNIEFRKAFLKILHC
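DiscoveRx PathHunter D2 beta-arrestin cells (2,100/well) attached overnight, then compound-stimulated 90 min at 37 C in HBSS/10 mM HEPES/0.1% Tween-20 buffer; beta-galactosidase complementation read by luminescence after 1 h at ambient temperature. Dopamine 57 uM final (EC100) as control.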
D2 antagonist: antagonists of human D2 dopamine receptor; 2% of 340,000 active; HEK293 TREx D2 cells, calcium flux, dopamine EC80; P14416; inhibition, % at 10 µM; in the data active = inhibition above about 30%; inactive = below that, where a call was filed; note: 0% is about no effect
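Calcium flux kinetic readout in an inducible HEK293 TREx D2 line plated overnight at 30 C. After 180 s compound exposure, an EC80 dopamine challenge follows with another 180 s kinetic read to detect antagonism.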
D2 PAM-1: D2 dopamine receptor (human) potentiation | P14416 | HEK293 T-REx D2, calcium flux, EC20 dopamine potentiation | potentiation, % at 10 µM | 0.34% of 340,000 active | AID 485347;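 active = potentiation over 3 SD above the plate norm, cut at about 30% in these data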; note: 0% is about no effect
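Calcium flux readout, no-wash dye, 1 read/s. Inducible HEK293 Trex D2 line, overnight 30 C. Compound alone 180 s (agonist flags), then EC20 dopamine, another 180 s to score potentiation.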
D2 PAM-2: human D2 receptor positive allosteric modulation | potentiation, % (concentration not given with the values) | AID 624464 | P14416 | 0.23% of 360,000 active | DiscoveRx D2 beta-arrestin cells, luminescence, 90 min; 100% = 57 uM dopamine signal; in the data active = potentiation above about 50%
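PathHunter beta-arrestin assay in DiscoveRx D2 cells. Compounds were added with an EC20 of dopamine (50 nM final) for 90 min at 37 deg C. Luminescence was read 1 h after detection reagent, with 57 uM dopamine as the EC100 control.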
D2 ag-2: agonists of human D2 dopamine receptor; HEK293 T-REx D2 cells, calcium flux agonist mode; activation, % at 2 µM; 0.53% of 340,000 active; AID 485358;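 active = activation over 3 SD above normal in the single-dose calcium agonist read, cut at about 30% in these data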; note: 0% is about no effect
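Agonism scored from kinetic calcium signal (1 read/sec, 180 s) following compound pin transfer, after a 10 s baseline. Cells: HEK293 Trex line expressing inducible D2 receptor coupled to calcium, dye-loaded after overnight culture at 30 C.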
* hit, by the source's call; ? = inconclusive; . = no result given. Compounds with a hit are over-represented: about 2.4% of the library has one in this group of screens.

SMILES | D2 ag-1 | D2 antagonist | D2 PAM-1 | D2 PAM-2 | D2 ag-2
C(=N\N1CCOCC1)/c1nc(-c2ccccc2)n2ccccc12 | 2 | 43* | 1 | -2 | 1
COc1ccc(/C(N)=N/OC(=O)c2cccs2)cc1 | 9 | 2 | 3 | 7 | 1
CCCn1c2ccccc2c2nc3ccccc3nc21 | -4 | 0 | 47* | -13 | -1
O=C(NCCSCc1ccco1)Nc1cc(Cl)cc(Cl)c1 | -1 | 30* | -13 | -17 | 2
CCN(c1ccccc1)c1ncnc2c1cnn2-c1ccc(OC)cc1 | . | . | -12 | . | 0
COc1ccccc1CNC(=O)CN1C(=O)COc2ccc(S(=O)(=O)N3CCC(C)CC3)cc21 | . | . | -8 | . | 24
CN(C)CCCNC(=O)N1c2ccccc2C=Cc2ccccc21 | -5 | 33* | 6 | -16 | 1
O=c1cc(N2CCOCC2)[nH]c(=O)n1-c1ccc(Cl)cc1 | -3 | 41* | -4 | -12 | 0
CCCCC(=O)Nc1ncc(S(=O)(=O)c2ccc([N+](=O)[O-])cc2)s1 | ? | -6 | 4 | -8 | 4
Fc1ccccc1N1CCN(C2CCCN(Cc3cccc(C(F)(F)F)c3)C2)CC1 (stereo not given) | 14 | 55* | -14 | -6 | 29
CCOC(=O)c1sc2ccccc2c1S(=O)(=O)Nc1c(C)cccc1C | . | . | 3 | . | 2
O=S(=O)(c1cc(Cl)cc(Cl)c1)N1CCCC1c1nc2ccccc2s1 (stereo not given) | -1 | 0 | 43* | -1 | 1
CC(Oc1ccc(F)cc1)C(=O)Nc1cc(S(=O)(=O)N2CCOCC2)ccc1N1CCCC1 (stereo not given) | 3 | -9 | -5 | -34 | -1
CC(CCc1ccccc1)NC(=O)c1ccccc1 (stereo not given) | -3 | . | -8 | -5 | .
CC(C)Oc1ccc(CNC(=O)C(C)n2ccc3cc(S(=O)(=O)N4CCCCCC4)ccc32)cc1 (stereo not given) | . | . | -1 | . | 0
O=C(ON=C1CCN(S(=O)(=O)c2ccccc2)CC1)c1cccc(Cl)c1 | -3 | -17 | 34* | -10 | -2
CCc1ccccc1NC(=O)C(=O)NCC(c1cccnc1)N1CCc2ccccc21 (stereo not given) | . | . | 3 | . | -1
Cc1ccc(NC(=O)N2CCC(C(=O)NCc3ccccc3)CC2)cc1 | -2 | 39* | -7 | -12 | 0
Cc1cc(C)n(CC(=O)c2ccc(Cl)cc2)n1 | 4 | 12 | 39* | 2 | 0
O=C1CC(C(=O)Nc2ccccc2)N=C(N2CCCCC2)N1 (stereo not given) | -4 | -29 | 0 | -16 | -1
O=C(COc1ccc(Cl)cc1)Nc1ccc2[nH]ncc2c1 | -1 | 34* | 2 | -9 | 0
CN(C)CCNC(=O)c1ccc(CS(=O)(=O)c2c(Cl)cccc2Cl)o1 | -7 | 1 | 0 | -4 | 1
COc1ccc(CCNC(=O)CSC2=NS(=O)(=O)c3cc(Cl)ccc3N2)cc1OC | -5 | 0 | -1 | 1 | 0
c1ccc(CCc2nc(-c3ccccc3)no2)cc1 | -1 | 15 | 39* | -11 | 1
Cc1noc(/C=C/c2cccs2)c1S(=O)(=O)N1CCC(C(=O)NCc2ccccc2Cl)CC1 | . | . | -12 | . | 0
SMILES | D2 ag-1 | D2 antagonist | D2 PAM-1 | D2 PAM-2 | D2 ag-2
Cc1ccc(/C=N/NC(=O)c2nn(C)cc2Cl)cc1 | 4 | 2 | 7 | -3 | 0
Cc1cc(C)nc(Sc2ccc([N+](=O)[O-])cc2[N+](=O)[O-])n1 | 9 | -7 | 10 | 70* | 0
CC(C)(C)c1ccc(C(=O)Nc2nnc3n2CCS3)cc1 | . | . | -9 | . | 1
COc1cccc(CNC(=O)CN2N=C(c3ccc(C)cc3)CCC2=O)c1 | . | . | -4 | . | 0
Cc1cc(C)cc(N=Cc2[nH]c3ccc(Br)c(Cl)c3c2O)c1 | 6 | -4 | -4 | -12 | 34*
CC(C)C(NC(=O)c1ccco1)C(=O)NCC(c1ccco1)N(C)C (stereo not given) | -3 | 12 | 33* | -7 | 0
